Test results as given in PubChem BioAssay.
For some of these results: Entries with a potency or affinity are not part of this list. Calls of active or inactive are those of the source.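 The calls were made as follows, unless noted: active = primary screen active and over 50% activation in each of two duplicate runs; inactive = the rest.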

How the values were obtained:
[1] = system: TRPC4 beta (transient receptor potential cation channel C4), mouse; assay: TRPC4 cation channel opening, retest – cell-based, Fluo4 calcium, HEK293 TRPC4beta/mu-opioid, duplicates, 10 µM, confirmation (AID 2426;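 active = fluorescence ratio normalized to control raised more than 50% in primary screen plus both repeat runs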;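 also: percent rise of integrated ratio over buffer wells lacking compound which define 0%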); settings: Fluo4 calcium fluorescence, at 10 µM; active compounds read high
[2] = system: transient receptor potential cation channel C4 beta (TRPC4), mouse; assay: TRPC4 cation channel opening, second retest – cell-based, second round, Fluo4, HEK293 TRPC4beta/mu-opioid, 1 µM, confirmation (AID 2461); settings: Fluo4 calcium fluorescence, at 1 µM; active compounds read high;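 as to activation: 0% = wells without test compound as baseline of integrated fluorescence ratio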
[3] = system: TRPC4 (transient receptor potential cation channel C4 beta), mouse; assay: potentiation of DAMGO EC20 TRPC4 response – cell-based, second round, Fluo-4, HEK293 TRPC4beta/mu-opioid, 1 µM, confirmation (AID 2554;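 active = primary screen hit whose fluorescence ratio, in both repeats, exceeds the weak agonist control mean by 3 SD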); settings: DAMGO EC20, Fluo-4 calcium flux, at 1 µM; active compounds read high
[4] = system: TRPC4 beta (transient receptor potential cation channel C4), mouse; assay: potentiation of DAMGO EC20 TRPC4 response – cell-based, Fluo-4, HEK293 TRPC4beta/mu-opioid, confirmation (AID 2555;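 active = primary screen hit whose calcium fluorescence ratio, in both repeats, exceeds the weak agonist control mean by 3 SD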); settings: DAMGO EC20, Fluo-4 calcium flux, at 10 µM; active compounds read high
[5] = molecular target: Short transient receptor potential channel 4 (Mus musculus) (UniProt Q9QUQ5); assay: blockers of DAMGO-evoked TRPC4 calcium flux – cell-based, Fluo4, HEK293 TRPC4beta/mu-opioid, confirmation (AID 2636;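 active = calcium signal cut by more than 3 SD below the full-agonist control yet still positive, in both repeats and the earlier primary screen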); settings: at 10 µM; active compounds read high
Chain of Short transient receptor potential channel 4 (Mus musculus) (Q9QUQ5 whole entry, looked up): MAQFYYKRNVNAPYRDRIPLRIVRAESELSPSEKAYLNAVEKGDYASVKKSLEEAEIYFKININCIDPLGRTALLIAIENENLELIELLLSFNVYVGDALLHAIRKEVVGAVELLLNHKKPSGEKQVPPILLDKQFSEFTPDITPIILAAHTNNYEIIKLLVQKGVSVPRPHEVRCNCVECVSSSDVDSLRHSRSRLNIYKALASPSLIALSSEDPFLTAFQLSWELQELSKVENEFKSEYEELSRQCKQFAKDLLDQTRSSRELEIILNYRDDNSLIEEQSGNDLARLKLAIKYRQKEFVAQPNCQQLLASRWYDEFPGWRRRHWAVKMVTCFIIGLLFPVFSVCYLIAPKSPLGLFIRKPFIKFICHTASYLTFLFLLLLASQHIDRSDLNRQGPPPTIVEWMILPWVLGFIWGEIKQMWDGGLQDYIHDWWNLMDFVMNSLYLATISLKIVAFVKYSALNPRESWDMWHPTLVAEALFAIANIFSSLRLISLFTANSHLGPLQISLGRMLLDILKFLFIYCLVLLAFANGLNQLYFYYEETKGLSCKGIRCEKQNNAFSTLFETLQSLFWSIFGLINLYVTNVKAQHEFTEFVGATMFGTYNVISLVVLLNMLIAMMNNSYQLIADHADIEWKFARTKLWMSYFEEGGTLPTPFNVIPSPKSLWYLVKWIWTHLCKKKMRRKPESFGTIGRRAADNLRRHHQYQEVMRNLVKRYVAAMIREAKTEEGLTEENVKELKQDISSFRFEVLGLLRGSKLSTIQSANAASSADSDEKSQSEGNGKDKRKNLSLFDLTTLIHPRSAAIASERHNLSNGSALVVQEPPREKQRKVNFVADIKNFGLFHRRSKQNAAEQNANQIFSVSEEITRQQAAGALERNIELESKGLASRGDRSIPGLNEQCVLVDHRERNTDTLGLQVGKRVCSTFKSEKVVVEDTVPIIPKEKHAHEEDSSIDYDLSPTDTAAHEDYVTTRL

[6] = molecular target: Short transient receptor potential channel 4 (Mus musculus) (UniProt Q9QUQ5); assay: blockers of DAMGO-evoked TRPC4 calcium flux – cell-based, second round, Fluo4, HEK293 TRPC4beta/mu-opioid, 1 µM, confirmation (AID 2637;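 active = calcium signal ratio cut to more than 3 SD under the fully stimulated control mean yet still positive, in both repeats and the primary screen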); settings: at 1 µM; active compounds read high
[7] = molecular target: Short transient receptor potential channel 4 (Mus musculus) (UniProt Q9QUQ5); assay: potentiation of DAMGO-evoked TRPC4 calcium signal – cell-based, HEK293 TRPC4/mu-opioid, Fluo-4 calcium, EC20 DAMGO, dose response (AID 434941;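 active = earlier screen potentiator hit that boosts the TRPC4 ion channel at some dose, with a dose response; inactive = no potentiation, no dose response, or not a prior hit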;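 also: calcium entry triggered by an EC20 dose of DAMGO at the co-expressed mu-opioid receptor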)
[8] = molecular target: Short transient receptor potential channel 4 (Mus musculus) (UniProt Q9QUQ5); assay: block of DAMGO-driven TRPC4 calcium entry – cell-based, HEK293 TRPC4/mu-opioid, Fluo-4 calcium, dose response (AID 434942;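 active = primary screen inhibitor hit that blocks the TRPC4 channel at some tested dose, yielding a dose curve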)
[9] = molecular target: Short transient receptor potential channel 6 (Mus musculus) (UniProt Q61143); assay: TRPC6 blockade by TRPC4 inhibitor hits – cell-based, HEK293, membrane potential dye, duplicate, selectivity assay for TRPC4 inhibitor project, confirmation (AID 434948;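 active = active in primary screen and both duplicates, each dropping signal beyond three positive-control SD with fluorescence still positive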); settings: HEK293 TRPC6, membrane potential dye fluorescence, at 10 µM; inhibition: active compounds read high, stimulated with maximal-effect acetylcholine unless noted; outcome: stimulated with maximal-effect acetylcholine unless noted
Chain of Short transient receptor potential channel 6 (Mus musculus) (Q61143 whole entry, looked up): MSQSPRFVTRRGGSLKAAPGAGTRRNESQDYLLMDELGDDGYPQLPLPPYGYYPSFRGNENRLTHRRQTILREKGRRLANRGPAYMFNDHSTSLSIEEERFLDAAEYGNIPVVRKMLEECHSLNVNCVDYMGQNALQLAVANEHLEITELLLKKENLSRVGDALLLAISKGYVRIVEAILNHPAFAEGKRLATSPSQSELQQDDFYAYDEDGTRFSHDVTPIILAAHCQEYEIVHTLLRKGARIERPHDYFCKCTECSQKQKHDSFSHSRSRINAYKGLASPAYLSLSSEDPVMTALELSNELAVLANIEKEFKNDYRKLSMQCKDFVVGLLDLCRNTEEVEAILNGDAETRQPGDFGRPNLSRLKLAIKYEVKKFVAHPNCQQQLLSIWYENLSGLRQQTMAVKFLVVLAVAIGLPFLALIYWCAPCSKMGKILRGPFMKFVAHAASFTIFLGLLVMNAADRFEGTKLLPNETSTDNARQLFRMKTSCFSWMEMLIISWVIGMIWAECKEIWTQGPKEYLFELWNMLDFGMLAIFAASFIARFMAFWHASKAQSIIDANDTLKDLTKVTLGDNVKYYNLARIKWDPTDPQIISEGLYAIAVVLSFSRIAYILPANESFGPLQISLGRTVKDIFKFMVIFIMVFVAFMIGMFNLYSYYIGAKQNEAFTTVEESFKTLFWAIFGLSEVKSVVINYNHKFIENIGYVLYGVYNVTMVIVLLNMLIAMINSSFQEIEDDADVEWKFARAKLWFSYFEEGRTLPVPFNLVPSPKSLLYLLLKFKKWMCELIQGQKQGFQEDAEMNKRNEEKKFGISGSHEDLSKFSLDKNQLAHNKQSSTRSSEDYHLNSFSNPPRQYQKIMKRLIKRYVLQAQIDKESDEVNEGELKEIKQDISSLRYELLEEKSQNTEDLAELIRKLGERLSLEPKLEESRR

[10] = molecular target: Short transient receptor potential channel 6 (Mus musculus) (UniProt Q61143); assay: TRPC6 opening by TRPC4 activator hits – cell-based, HEK293, membrane potential dye, duplicate, selectivity assay for TRPC4 activator project, confirmation (AID 434950;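 active = membrane potential signal rise above negative control mean plus 3 SD in both duplicates, also active in the earlier TRPC4 screen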;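 as to activation: 0% = buffer only wells and 100% = acetylcholine maximal-effect wells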); settings: HEK293 TRPC6, membrane potential fluorescence, at 10 µM; activation: active compounds read high; outcome: activation
[11] = molecular target: Short transient receptor potential channel 6 (Mus musculus) (UniProt Q61143); assay: positive modulators of mouse TRPC6 channel – HEK293 cells, membrane potential dye, duplicate, selectivity assay for TRPC4 potentiator project, confirmation (AID 434952;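 active = compound raising the membrane signal above positive-control mean plus 3 SD in both repeats, and a primary screen hit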); settings: HEK293 TRPC6, membrane potential dye fluorescence, at 10 µM; maximal acetylcholine added after compound unless noted
[12] = molecular target: Short transient receptor potential channel 4 (Mus musculus) (UniProt Q9QUQ5); assay: calcium flux activators in TRPC4/5HT1a cells, counter-screen for TRPC4 activator project, cell-based, second counter screen, HEK293 TRPC4/5HT1a, Fluo-4 (AID 434977;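 active = calcium signal rise above buffer-control mean plus 5 SD in both duplicates, and also a hit in the primary screen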;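 as to activation: plate controls were assay buffer for no effect and maximal serotonin response for full effect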); settings: Fluo-4 calcium flux, at 10 µM; active compounds read high
[13] = serotonin-gated TRPC4 signal block – cell-based, second counter screen, HEK293 TRPC4/5HT1a, Fluo-4, counter-screen for TRPC4 inhibitor project, confirmation (AID 434978;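 active = primary screen active whose calcium signal fell more than 3 SD beyond the full-serotonin control mean in both duplicate plates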;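 also: serotonin given first at submaximal then at maximal dose after compound preincubation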); settings: Fluo-4 calcium flux, at 10 µM; inhibition: active compounds read high, serotonin added to trigger calcium flux unless noted; outcome: serotonin added to trigger calcium flux unless noted
[14] = system: TRPC4 (mouse), co-expressed with 5HT1a in HEK293; assay: enhancement of serotonin-evoked TRPC4 response – cell-based, second counter screen, HEK293 TRPC4/5HT1a, Fluo-4, counter-screen for TRPC4 potentiator project, confirmation (AID 434979;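 active = signal rise over 3 SD above mean of control wells given weak agonist, in both repeats and first screen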); settings: Fluo-4 calcium flux, at 10 µM; outcome: serotonin added at its EC20 dose unless noted; potentiation: active compounds read high, serotonin added at its EC20 dose unless noted
[15] = nonspecific calcium rise without TRPC4 – cell-based, HEK293 mu-opioid receptor line, counter-screen for TRPC4 activator project, confirmation (AID 449723;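 active = hit in primary screen, with calcium signal over 5 SD above buffer well mean in both duplicates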;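 also: counter screen cells carry the mu-opioid receptor alone and lack TRPC4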); settings: HEK293 mu-opioid cells, Fluo-4 calcium fluorescence, at 10 µM; active compounds read high
[16] = nonspecific potentiation of DAMGO calcium response – cell-based, HEK293 mu-opioid receptor line, counter-screen for TRPC4 allosteric potentiator project, confirmation (AID 449724;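 active = calcium signal rise more than 3 SD above the low-dose agonist control mean, in both duplicate plates and the primary screen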); settings: HEK293 mu-opioid receptor cells, Fluo-4 calcium flux, at 10 µM; compound added before EC20 DAMGO stimulus unless noted
[17] = nonspecific flux increase, KCNQ1-free cells – parental CHO cells, counter-screen for KCNQ1 potentiator project (AID 493006;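 active = duplicate-averaged activation above buffer control mean plus 5 SD of those controls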;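 also: fluorescence ratio of max minus min over baseline after K+ and Tl+ depolarization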); settings: parental CHO-K1 cells, FluxOR thallium flux, at 10 µM; active compounds read high
[18] = molecular target: Potassium voltage-gated channel subfamily KQT member 1 (Homo sapiens) (UniProt P51787); assay: enhancement of KCNQ1 channel thallium flux – FluxOR thallium flux, CHO cells, duplicates, confirmation (AID 493007;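 active = potentiation averaged over duplicate wells exceeding buffer-only control mean by more than 3 SD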;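 also: 0% = buffer-only wells and 100% = R-L3 activator control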); settings: KCNQ1 cell line, FluxOR thallium flux fluorescence, at 10 µM; active compounds read high, % of reference activator effect, buffer zero
Chain of Potassium voltage-gated channel subfamily KQT member 1 (Homo sapiens) (P51787 whole entry, looked up): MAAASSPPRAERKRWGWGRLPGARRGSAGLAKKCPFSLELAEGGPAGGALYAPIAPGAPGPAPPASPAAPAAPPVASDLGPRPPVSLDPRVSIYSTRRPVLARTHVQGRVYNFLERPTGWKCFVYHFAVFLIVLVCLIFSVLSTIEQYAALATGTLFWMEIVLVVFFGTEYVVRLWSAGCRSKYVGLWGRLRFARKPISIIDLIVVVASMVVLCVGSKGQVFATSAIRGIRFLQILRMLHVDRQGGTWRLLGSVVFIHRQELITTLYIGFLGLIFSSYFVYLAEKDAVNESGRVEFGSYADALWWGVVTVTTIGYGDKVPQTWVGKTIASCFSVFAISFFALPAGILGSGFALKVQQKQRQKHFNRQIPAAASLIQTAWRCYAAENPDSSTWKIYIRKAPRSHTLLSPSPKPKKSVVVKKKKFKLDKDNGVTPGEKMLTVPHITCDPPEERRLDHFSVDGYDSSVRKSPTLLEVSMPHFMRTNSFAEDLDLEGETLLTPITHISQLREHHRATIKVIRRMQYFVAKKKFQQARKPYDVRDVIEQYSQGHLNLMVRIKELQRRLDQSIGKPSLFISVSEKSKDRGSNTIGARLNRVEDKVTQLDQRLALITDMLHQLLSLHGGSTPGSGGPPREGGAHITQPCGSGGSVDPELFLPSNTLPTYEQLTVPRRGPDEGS

[19] = molecular target: Potassium voltage-gated channel subfamily KQT member 2 (Rattus norvegicus) (UniProt O88943); assay: KCNQ2 thallium flux enhancement – KCNQ2-CHO-K1 cells, selectivity assay for KCNQ1 potentiator project (AID 493009;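 active = mean duplicate potentiation above the buffer control mean plus 5 SD of buffer wells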;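 also: assay conditions were tuned for KCNQ1 rather than KCNQ2 modulators; signal is max minus min fluorescence divided by baseline after thallium stimulus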); settings: FluxOR thallium flux fluorescence, at 10 µM; active compounds read high, scaled: buffer 0, activator control 100
Chain of Potassium voltage-gated channel subfamily KQT member 2 (Rattus norvegicus) (O88943 whole entry, looked up): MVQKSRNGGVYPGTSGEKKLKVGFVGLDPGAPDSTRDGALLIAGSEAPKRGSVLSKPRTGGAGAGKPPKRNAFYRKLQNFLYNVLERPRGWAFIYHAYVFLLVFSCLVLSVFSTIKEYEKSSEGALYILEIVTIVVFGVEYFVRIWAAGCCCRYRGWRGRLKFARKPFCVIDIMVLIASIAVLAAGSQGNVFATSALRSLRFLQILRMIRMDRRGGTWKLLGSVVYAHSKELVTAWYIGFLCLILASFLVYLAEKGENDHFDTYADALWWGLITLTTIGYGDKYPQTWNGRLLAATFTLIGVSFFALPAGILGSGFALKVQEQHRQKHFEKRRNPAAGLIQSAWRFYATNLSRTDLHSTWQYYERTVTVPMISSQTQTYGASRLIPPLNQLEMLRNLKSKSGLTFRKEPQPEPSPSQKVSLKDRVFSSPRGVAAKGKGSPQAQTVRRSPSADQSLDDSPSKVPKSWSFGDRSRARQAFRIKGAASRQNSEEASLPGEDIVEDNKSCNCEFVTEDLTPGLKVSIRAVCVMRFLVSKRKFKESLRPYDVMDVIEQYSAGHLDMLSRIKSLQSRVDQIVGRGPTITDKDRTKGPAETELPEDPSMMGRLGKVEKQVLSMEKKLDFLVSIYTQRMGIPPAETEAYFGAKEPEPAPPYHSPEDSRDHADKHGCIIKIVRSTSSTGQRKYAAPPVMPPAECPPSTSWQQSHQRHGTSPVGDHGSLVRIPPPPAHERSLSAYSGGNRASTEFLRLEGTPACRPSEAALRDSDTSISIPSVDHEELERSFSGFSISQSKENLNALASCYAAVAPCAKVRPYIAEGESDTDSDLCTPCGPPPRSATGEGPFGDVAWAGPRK

[20] = molecular target: Potassium voltage-gated channel subfamily KQT member 1 (Homo sapiens) (UniProt P51787); assay: KCNQ1 activators by electrophysiology – IonWorks patch clamp, KCNQ1-CHO cells, orthogonal assay for KCNQ1 potentiator project, confirmation (AID 493184;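 active = current rise at least 3 SD above the untreated control mean in each of two repeat wells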); settings: automated patch clamp current, at 10 µM

O=C(CCCc1ccccc1)NCCc1cnc[nH]1
active: activation [1] 137% | activation [12] 35.3%
inactive: outcome [2] | outcome [3] | outcome [4] | outcome [5] | outcome [6] | outcome [7] | outcome [8] | outcome [9] | outcome [10] | outcome [11] | outcome [13] | outcome [14] | outcome [15] | outcome [16]

Cc1ccc(-n2cc(CNC(C)Cc3cnccn3)c(-c3cccc(C)c3)n2)cc1 (stereo not drawn)
active: activation [1] 146% | activation [10] 42.5%
inactive: outcome [2] | outcome [3] | outcome [4] | outcome [5] | outcome [6] | outcome [7] | outcome [8] | outcome [9] | outcome [11] | outcome [12] | outcome [13] | outcome [14] | outcome [15] | outcome [16]

COc1ccc(C(CNC(=O)Cc2ccc(Cl)c(Cl)c2)N(C)C)cc1 (stereo not drawn)
active: activation [1] 120% | activation [2] 95% | activation [10] 40.5%
inactive: outcome [3] | outcome [4] | outcome [5] | outcome [6] | outcome [7] | outcome [8] | outcome [9] | outcome [11] | outcome [12] | outcome [13] | outcome [14] | outcome [15] | outcome [16]

CC1(C)CC(CCNCc2ccc3c(c2)OCO3)(Cc2ccccc2)CCO1 (stereo not drawn)
inactive: outcome [2] | outcome [3] | outcome [4] | outcome [5] | outcome [6] | outcome [7] | outcome [8] | outcome [9] | outcome [11] | outcome [13] | outcome [14] | outcome [15] | outcome [16]
active: activation [1] 169% | activation [10] 70% | activation [12] 5.46%

CC/C(=C\C=C\[C@@H]1C=C[C@@H]2CCC[C@H]2[C@@H]1C(=O)c1ccc[nH]1)[C@@H]1O[C@@H]([C@@H](C)C(=O)O)CC[C@@H]1C
active: activation [17] 499% | potentiation [18] 166% | potentiation [19] 442%
inactive: outcome [20]

CCC(=O)C(CCN1CCOCC1)(c1ccccc1)c1ccccc1
inactive: outcome [3] | outcome [4] | outcome [5] | outcome [6] | outcome [7] | outcome [8] | outcome [9] inactive [setting not given] | outcome [11] inactive [setting not given] | outcome [13] inactive [setting not given] | outcome [14] inactive [setting not given] | outcome [15] | outcome [16] inactive [setting not given]
active: activation [1] 289% | activation [2] 164% | activation [10] 69% | activation [12] 5.98%

Cc1ccc(NC(=S)NCCc2cnc[nH]2)cc1C
inactive: outcome [3] | outcome [4] | outcome [5] | outcome [6] | outcome [7] | outcome [8] | outcome [9] | outcome [10] | outcome [11] | outcome [13] | outcome [14] | outcome [15] | outcome [16]
active: activation [1] 199% | activation [2] 106% | activation [12] 85%

COc1cc(C)c(CNCCc2c[nH]c3ccccc23)cc1C
active: activation [1] 165% | activation [10] 54.5% | activation [12] 74.2% | activation [15] 12.8%
inactive: outcome [2] | outcome [3] | outcome [4] | outcome [5] | outcome [6] | outcome [7] | outcome [8] | outcome [9] | outcome [11] | outcome [13] | outcome [14] | outcome [16]

CCN1CCN(Cc2cc(Br)cc(Br)c2O)CC1
inactive: outcome [3] | outcome [4] | outcome [5] | outcome [6] | outcome [7] | outcome [8] | outcome [9] | outcome [11] | outcome [13] | outcome [14] | outcome [15] | outcome [16]
active: activation [1] 221% | activation [2] 133% | activation [10] 38.5% | activation [12] 70.3%

CCC(=O)OC1(c2cccc(C)c2)CC(C)N(C)CC1C (stereo not drawn)
inactive: outcome [2] | outcome [3] | outcome [4] | outcome [5] | outcome [6] | outcome [7] | outcome [8] | outcome [9] inactive [setting not given] | outcome [11] inactive [setting not given] | outcome [12] | outcome [13] inactive [setting not given] | outcome [14] inactive [setting not given] | outcome [15] | outcome [16] inactive [setting not given]
active: activation [1] 79% | activation [10] 74.5%
